Reference: ChEMBL document CHEMBL3988442, “University of Dundee, Small-Polar-MMV Screening Library” (2021)
For some assays here: Measured potencies and affinities stand elsewhere.

Key:
Set-up in all cases: scale not given: direction of the effect not stated beside the values
[1] = target: Protein translocase subunit SecA (Escherichia coli (strain K12)) (UniProt P10408); assay: Assay to Identify E. coli SecA ATPase Inhibitors; format: functional; conditions: 30 µM
[2] = target: T1, Ubiquitin-activating enzyme e1, putative (Leishmania donovani (strain BPK282A1)) (UniProt E9BSI1); assay: Leishmania donovani Ubiquitin Activating Enzyme (LdE1); format: functional; conditions: 30 µM
T1 sequence (whole entry): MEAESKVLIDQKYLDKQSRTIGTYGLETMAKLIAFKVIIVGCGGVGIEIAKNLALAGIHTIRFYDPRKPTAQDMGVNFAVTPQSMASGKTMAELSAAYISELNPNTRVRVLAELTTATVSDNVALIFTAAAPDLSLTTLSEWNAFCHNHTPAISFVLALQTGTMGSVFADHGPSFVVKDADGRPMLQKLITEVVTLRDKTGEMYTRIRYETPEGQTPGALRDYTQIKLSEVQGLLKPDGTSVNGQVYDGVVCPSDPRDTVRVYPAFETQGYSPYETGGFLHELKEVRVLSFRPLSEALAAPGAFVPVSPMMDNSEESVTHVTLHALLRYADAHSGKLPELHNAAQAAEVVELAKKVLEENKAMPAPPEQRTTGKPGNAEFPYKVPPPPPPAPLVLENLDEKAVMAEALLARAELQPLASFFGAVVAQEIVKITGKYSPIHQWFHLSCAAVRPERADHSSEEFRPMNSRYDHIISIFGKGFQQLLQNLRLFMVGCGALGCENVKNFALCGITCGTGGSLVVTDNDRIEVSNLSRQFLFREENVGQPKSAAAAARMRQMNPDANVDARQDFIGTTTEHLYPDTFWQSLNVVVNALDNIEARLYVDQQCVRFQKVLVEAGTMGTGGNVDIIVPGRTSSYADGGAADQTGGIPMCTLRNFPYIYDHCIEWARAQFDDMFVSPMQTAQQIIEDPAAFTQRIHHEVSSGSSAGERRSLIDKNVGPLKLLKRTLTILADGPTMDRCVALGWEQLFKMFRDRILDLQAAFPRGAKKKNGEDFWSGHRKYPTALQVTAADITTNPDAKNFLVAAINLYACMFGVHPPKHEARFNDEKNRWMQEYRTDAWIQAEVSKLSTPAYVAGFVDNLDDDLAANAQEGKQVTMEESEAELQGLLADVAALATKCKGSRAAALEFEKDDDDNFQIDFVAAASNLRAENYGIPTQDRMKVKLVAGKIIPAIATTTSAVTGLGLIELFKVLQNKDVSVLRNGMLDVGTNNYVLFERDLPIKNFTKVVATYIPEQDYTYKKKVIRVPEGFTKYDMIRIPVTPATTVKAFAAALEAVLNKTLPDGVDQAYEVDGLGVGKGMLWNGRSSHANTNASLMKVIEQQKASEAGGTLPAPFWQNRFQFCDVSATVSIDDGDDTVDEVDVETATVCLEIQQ

[3] = target: AMP-activated protein kinase, AMPK (Homo sapiens) (UniProt P54646+O43741+P54619+Q9UGJ0+Q9Y478+Q13131+Q9UGI9); assay: AMP-dependent Kinase enzyme assay. An in vitro enzyme assay that detects ADP turnover that is directly proportional to AMPK activity. This uses naive AMPK that is activated during the assay with MK-8722; format: functional; conditions: 30 µM
[4] = target: Sialic acid-binding Ig-like lectin 9 (Homo sapiens) (UniProt Q9Y336); assay: Hs-Siglec9 ALPHAscreen SOP 20170721; conditions: 10 µM
Trypanosoma cruzi = assay: Trypanosoma cruzi phosphomannomutase and mannose-1-phosphate guanylyltransferase assay; format: functional; conditions: 10 µM
[5] = target: T2, Arginase-2, mitochondrial (Homo sapiens) (UniProt P78540); assay: in vitro enzyme assay to detect the production of urea directly proportional to the activity of Arginase II; format: functional; conditions: 33.3 µM; further: in the data most compounds retested in dose-response had high values
T2 sequence (whole entry): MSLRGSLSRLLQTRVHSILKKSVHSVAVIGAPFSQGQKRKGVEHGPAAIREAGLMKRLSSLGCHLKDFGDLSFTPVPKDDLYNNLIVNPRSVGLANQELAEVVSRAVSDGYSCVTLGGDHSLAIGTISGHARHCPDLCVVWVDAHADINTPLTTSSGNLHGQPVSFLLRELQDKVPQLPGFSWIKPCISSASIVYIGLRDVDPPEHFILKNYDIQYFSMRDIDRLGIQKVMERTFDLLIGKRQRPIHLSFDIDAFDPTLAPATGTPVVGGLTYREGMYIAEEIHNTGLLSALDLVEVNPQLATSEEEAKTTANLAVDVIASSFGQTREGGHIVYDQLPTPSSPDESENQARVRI

[6] = target: T3, Proteasome subunit beta (Trypanosoma cruzi) (UniProt O96673); assay: Trypanosoma cruzi proteasome chymotrypsin-like activity (TcProtChymo) assay.; further: in the data most compounds retested in dose-response had high values; format: functional; conditions: 9.37 µM
T3 sequence (whole entry): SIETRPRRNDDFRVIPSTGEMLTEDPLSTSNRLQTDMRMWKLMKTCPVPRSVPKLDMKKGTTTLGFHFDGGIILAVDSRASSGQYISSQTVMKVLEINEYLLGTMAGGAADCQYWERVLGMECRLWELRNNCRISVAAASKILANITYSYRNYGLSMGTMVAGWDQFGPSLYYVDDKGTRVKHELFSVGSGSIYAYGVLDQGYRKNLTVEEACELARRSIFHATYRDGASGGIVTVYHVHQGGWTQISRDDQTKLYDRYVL

Homo sapiens = species: Homo sapiens; assay: To identify inhibition of the IFN signalling (Jak-Stat) pathway via expression of an eGFP reporter gene under the control of an IFN-stimulated response element (ISRE) containing MxA promoter.; format: functional; conditions: 30 µM
[7] = target: T4, Tyrosyl-tRNA synthetase, putative (Trypanosoma cruzi (strain CL Brener)) (UniProt Q4DSP6); assay: Trypanosoma cruzi tyrosyl tRNA synthetase (TcYRS) _High Tyrosine SOP; format: functional; conditions: 30 µM; further: in the data most compounds retested in dose-response had high values
T4 sequence (whole entry): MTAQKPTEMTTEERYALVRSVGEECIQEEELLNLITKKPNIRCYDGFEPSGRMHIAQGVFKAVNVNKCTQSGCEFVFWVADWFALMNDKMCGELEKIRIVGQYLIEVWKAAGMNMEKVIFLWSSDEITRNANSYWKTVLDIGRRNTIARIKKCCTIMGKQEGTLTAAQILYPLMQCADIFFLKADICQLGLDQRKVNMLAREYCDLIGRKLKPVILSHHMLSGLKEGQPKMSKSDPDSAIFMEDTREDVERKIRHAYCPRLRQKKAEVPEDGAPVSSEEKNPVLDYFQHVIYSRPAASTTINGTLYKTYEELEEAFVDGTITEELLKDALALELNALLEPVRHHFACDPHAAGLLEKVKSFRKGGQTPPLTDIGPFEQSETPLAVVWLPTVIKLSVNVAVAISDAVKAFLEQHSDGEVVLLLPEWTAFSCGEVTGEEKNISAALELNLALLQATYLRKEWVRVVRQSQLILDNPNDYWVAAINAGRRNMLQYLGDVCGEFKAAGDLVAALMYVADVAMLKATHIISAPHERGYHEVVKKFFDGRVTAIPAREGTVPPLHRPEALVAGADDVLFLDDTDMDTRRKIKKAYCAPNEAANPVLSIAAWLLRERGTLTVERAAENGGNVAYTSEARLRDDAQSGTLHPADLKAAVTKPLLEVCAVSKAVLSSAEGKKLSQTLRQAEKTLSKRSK

[8] = target: T4, Tyrosyl-tRNA synthetase, putative (Trypanosoma cruzi (strain CL Brener)); assay: Trypanosoma cruzi tyrosyl tRNA synthetase (TcYRS) SOP; format: functional; conditions: 30 µM
[9] = target: Chromo domain-containing protein 1 (Saccharomyces cerevisiae (strain ATCC 204508 / S288c) (Baker's yeast)) (UniProt P32657); assay: ScCHD-1 Enzyme Inhibition Assay; format: functional; conditions: 30 µM; further: in the data most compounds retested in dose-response had high values
Sequence of Chromo domain-containing protein 1 (Saccharomyces cerevisiae (strain ATCC 204508 / S288c) (Baker's yeast)) (P32657 whole entry, the tested form may be a part): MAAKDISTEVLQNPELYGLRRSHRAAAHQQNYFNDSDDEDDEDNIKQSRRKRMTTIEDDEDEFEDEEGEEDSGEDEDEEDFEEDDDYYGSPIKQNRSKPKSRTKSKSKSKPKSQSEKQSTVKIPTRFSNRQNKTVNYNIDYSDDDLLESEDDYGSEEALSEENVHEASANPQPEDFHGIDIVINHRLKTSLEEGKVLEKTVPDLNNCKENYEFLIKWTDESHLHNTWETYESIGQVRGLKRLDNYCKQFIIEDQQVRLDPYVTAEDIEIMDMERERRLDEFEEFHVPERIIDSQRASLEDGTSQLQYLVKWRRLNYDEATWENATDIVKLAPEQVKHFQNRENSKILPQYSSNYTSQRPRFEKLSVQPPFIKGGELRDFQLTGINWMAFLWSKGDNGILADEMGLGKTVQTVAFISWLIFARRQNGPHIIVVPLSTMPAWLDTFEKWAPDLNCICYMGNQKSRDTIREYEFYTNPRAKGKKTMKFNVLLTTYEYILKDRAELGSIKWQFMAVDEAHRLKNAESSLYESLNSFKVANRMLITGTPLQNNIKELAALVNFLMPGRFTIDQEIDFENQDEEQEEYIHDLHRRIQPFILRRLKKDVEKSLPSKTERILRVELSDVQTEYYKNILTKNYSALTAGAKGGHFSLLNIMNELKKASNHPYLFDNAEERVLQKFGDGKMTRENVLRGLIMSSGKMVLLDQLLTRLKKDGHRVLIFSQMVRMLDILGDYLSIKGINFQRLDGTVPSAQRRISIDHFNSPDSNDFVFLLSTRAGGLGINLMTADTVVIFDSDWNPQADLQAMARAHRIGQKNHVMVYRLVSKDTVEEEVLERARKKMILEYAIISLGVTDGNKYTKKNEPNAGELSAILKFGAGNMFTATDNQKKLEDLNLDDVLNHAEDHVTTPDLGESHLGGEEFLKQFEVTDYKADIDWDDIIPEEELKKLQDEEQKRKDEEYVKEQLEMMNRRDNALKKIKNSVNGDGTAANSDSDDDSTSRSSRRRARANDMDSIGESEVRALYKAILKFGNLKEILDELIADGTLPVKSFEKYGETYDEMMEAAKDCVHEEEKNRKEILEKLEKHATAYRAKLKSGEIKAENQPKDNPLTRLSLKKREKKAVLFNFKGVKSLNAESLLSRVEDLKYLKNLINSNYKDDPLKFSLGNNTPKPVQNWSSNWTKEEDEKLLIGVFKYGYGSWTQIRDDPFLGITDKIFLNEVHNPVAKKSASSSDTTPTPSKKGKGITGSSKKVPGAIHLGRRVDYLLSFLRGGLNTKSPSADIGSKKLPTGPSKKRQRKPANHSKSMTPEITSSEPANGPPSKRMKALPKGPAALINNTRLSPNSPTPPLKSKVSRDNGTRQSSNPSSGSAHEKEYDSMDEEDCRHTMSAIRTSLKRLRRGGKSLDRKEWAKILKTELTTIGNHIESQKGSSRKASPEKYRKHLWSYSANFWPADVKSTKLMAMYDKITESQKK

Sequence of Sialic acid-binding Ig-like lectin 9 (Homo sapiens) (Q9Y336 whole entry): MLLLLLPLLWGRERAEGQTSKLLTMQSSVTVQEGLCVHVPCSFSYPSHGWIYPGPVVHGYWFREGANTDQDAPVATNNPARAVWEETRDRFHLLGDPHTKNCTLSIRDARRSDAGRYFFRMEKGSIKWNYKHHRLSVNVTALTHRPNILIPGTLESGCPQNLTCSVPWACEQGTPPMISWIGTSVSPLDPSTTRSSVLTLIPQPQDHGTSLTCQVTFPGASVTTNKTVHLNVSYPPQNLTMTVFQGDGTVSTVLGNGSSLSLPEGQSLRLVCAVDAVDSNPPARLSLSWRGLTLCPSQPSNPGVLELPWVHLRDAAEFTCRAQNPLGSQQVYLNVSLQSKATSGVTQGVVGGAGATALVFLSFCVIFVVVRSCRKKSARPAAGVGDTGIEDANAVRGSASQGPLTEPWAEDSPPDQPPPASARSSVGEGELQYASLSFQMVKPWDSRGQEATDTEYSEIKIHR
Sequence of Protein translocase subunit SecA (Escherichia coli (strain K12)) (P10408 whole entry): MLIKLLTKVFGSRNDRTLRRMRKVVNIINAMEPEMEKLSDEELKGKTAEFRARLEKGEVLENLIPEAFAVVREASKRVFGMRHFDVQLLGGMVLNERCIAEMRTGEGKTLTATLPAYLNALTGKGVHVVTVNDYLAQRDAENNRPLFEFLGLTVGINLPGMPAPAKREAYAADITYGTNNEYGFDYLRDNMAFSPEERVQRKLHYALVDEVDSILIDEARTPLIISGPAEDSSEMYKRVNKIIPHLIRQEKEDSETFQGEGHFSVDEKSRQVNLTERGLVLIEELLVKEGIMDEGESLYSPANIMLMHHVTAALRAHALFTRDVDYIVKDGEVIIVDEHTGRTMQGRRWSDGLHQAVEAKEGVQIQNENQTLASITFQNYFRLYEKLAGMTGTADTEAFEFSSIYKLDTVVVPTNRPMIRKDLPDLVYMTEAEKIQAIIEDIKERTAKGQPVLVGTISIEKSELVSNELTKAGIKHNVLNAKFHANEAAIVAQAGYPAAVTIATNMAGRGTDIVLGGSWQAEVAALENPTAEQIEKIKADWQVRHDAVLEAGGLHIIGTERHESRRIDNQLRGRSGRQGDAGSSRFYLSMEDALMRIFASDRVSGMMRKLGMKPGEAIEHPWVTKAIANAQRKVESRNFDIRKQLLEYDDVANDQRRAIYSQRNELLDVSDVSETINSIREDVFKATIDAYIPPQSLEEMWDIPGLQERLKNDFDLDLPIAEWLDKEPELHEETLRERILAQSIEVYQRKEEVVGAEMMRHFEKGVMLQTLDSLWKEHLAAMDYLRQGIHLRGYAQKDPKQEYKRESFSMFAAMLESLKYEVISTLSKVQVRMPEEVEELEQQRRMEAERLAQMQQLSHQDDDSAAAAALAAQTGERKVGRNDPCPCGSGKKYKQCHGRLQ

| Compound | Percent Effect [1] [%] | Percent Effect [2] [%] | Percent Effect [3] [%] | Percent Effect [4] [%] | Percent Effect (Trypanosoma cruzi) [%] | Percent Effect [5] [%] | Percent Effect [6] [%] | Percent Effect (Homo sapiens) [%] | Percent Effect [7] [%] | Percent Effect [8] [%] | Percent Effect [9] [%] |
| --- | --- | --- | --- | --- | --- | --- | --- | --- | --- | --- | --- |
| COCCN(CCc1ccccc1)Cc1nc2c(cnn2C)c(=O)[nH]1 | -1.78 | 13.5 | 1.09 | 15.2 | 1.04 | -2.81 | -0.36 | -11.6 | 7.39 | 18.5 | -9.44 |
| Cc1cc(C)nc(Nc2cccc(C3CCCN(C)C3)n2)n1 (configuration not stated) | -4.27 | 1.35 | 9.63 | -3.78 | 2.77 | -3.94 | 4.68 | -3.42 | 2.15 | 6.49 | -16.2 |
| CC(C)Cc1cc(NC(=O)c2ccc[nH]2)n(C)n1 | -5.53 | 5.2 | 3.29 | 6.59 | -5.24 | -5.34 | -0.169 | 0.305 | 5.83 | 14.6 | -7.26 |
| Cc1cc(NC(=O)NCCc2ccsc2)n(C)n1 | -0.993 | 15.3 | -5.89 | 15.8 | 0.291 | -0.883 | 20.7 | -9.26 | 1.05 | 10.3 | 85 |
| O=C1CCC2(CCCN(c3ncc(F)cn3)CC2)N1CC1CC1 (configuration not stated) | -4 | 7.79 | 3.94 | 5.12 | 1.08 | 5.81 | 12.7 | 14.5 | 6.35 | 16.7 | -4.57 |
| CN(C)C(=O)N1CCN(Cc2nnc(C(C)(C)C)o2)CC1 | -0.665 | -5.41 | 0.51 | 3.54 | 0 | 1.91 | 1.55 | -1.07 | -1.59 | 0 | -0.0145 |
| O=C(NC1CC(=O)N(Cc2cccc(F)c2)C1)c1ccncc1 (configuration not stated) | -2.44 | -8.11 | 4.25 | -3.94 | -1.93 | -0.476 | 10.7 | 1.72 | 1.59 | 4.88 | 0.971 |
| c1ccc2c(N3CCCCC3Cn3cncn3)ncnc2c1 (configuration not stated) | -4.99 | 2.67 | -0.541 | 0.114 | -0.876 | 3.12 | 8.54 | 16.2 | 2.73 | 6.17 | -6.35 |
| CN1CC(=O)N(c2ccsc2)CC12CCN(S(C)(=O)=O)C2 (configuration not stated) | -4.15 | 0 | -4.23 | -4.81 | 6.84 | -2.5 | 20 | -12.5 | 3.96 | 11 | -0.42 |
| CC(C)CCN1CCN(Cc2nc(C3CC3)no2)CC1 | -7.83 | -2.7 | 1.67 | -0.524 | 1.17 | -0.417 | 9.38 | 2.9 | 2.97 | -3.66 | -0.984 |
| Cn1ccnc1CN1C[C@@H](CN2CCC(CO)CC2)[C@@H](CO)C1 | -7.42 | 5.41 | -7.54 | 7.63 | 6.37 | -1.43 | 17.4 | 7.57 | 1.59 | 14.6 | -5.25 |
| COc1ccc(-c2nc(CN3CCCC3Cn3cccn3)no2)cc1 (configuration not stated) | -6.58 | 7.79 | -5.32 | 11.9 | 8.99 | -6.41 | 9.12 | 12.7 | 5.83 | 21.9 | -11.9 |
| CCCOc1cccc(CNC(=O)CN2CCN(C)CC2C)c1 (configuration not stated) | -1.3 | 13.5 | -7.22 | 15 | 1.02 | -6.47 | 1.98 | 14.1 | 3.96 | 15.8 | -9.26 |
| COc1ccc(Br)c(C(=O)NCC2CCN(C(=O)c3ccoc3)CC2)c1 | -6.69 | 5.48 | 7.36 | -0.134 | 0.783 | 3.18 | 12.4 | 7.16 | 5.38 | 17.5 | -6.16 |
| CN1CCCC1c1cccc(Cc2ccccc2F)n1 (configuration not stated) | -3.07 | -20.3 | 13.4 | 1.77 | -0.79 | -3.02 | -1.87 | 49.3 | 14 | 11.7 | 0.4 |
| CN(C)[C@@H]1CCN(C(=O)NC2CCCC2)[C@H]1Cc1cnn(C)c1 | -4.9 | 2.67 | -90.2 | 5.44 | -0.197 | 2.1 | 7.84 | -0.845 | 1.06 | -3.85 | 1.31 |
| Cc1cccc(CNC(=O)CNc2cc(CO)ccc2Cl)c1 | -6.11 | 2.63 | 4.86 | -0.518 | -1.27 | 1.18 | 11 | -4.91 | 4.25 | 7.79 | -2.84 |
| Cc1cnn(CC2CN(CC(=O)Nc3nnc(C)s3)CCO2)c1 (configuration not stated) | -5.89 | 13.2 | 0.773 | 3.55 | 7.71 | -0.766 | 6.01 | -6.29 | 3.43 | 12.2 | -12.5 |
| CN(Cc1cccnc1)CC1CCCN1c1cccnn1 (configuration not stated) | 4.47 | 18.2 | -2.81 | -14.9 | -5.58 | 0.21 | 13.7 | 27.4 | 7.62 | 18.8 | -18.6 |
| O=C(CCc1cscn1)N1CCCC(n2ccnc2)C1 (configuration not stated) | -6.32 | 1.27 | 6.89 | -0.321 | -2.36 | 0.645 | 0.343 | -13.2 | 8.33 | 5.06 | -12.3 |
| COc1ccc(CNC(=O)NCC2CCOC2)c(C(F)(F)F)c1 (configuration not stated) | -7.19 | 1.39 | -0.168 | 4.9 | -4.37 | -0.442 | 9.3 | 16.2 | 5.26 | 2.56 | -0.725 |
| CC(=O)N1CCN(CCNS(=O)(=O)c2ccc(C)c(F)c2)CC1 | -5.17 | 18.4 | -1.98 | -13.7 | 3.41 | 1.18 | 7.96 | 3.39 | -1.06 | 13 | -13.1 |
